Compounds with a hit are over-represented: about 3.5% of the library has one in this group of screens.
TEAD-YAP inh – TEAD-YAP interaction inhibition. HEK-TIYL cells, TEAD-Gal4/YAP UAS-luciferase luminescence. inhibition, % at 9.12 µM. 640,000 compounds, 1.4% hits. AID 1259422; in the data active means inhibition above about 32%
GPR151 ag – activators of human GPR151 | Q8TDV0 | PathHunter beta-arrestin GPR151 cells, luminescence | activation, % at 11.2 µM | 650,000 compounds, 1% hits | AID 1508602; in the data active means activation above about 4.9%
MITF primary – blocks human microphthalmia-associated transcription factor; O75030; AlphaScreen MITF homodimerization, bead proximity signal; inhibition, % at 2.6 µM; 650,000 compounds, 0.91% hits; in the data active means inhibition above about 50%
Target sequence (O75030 whole entry, looked up): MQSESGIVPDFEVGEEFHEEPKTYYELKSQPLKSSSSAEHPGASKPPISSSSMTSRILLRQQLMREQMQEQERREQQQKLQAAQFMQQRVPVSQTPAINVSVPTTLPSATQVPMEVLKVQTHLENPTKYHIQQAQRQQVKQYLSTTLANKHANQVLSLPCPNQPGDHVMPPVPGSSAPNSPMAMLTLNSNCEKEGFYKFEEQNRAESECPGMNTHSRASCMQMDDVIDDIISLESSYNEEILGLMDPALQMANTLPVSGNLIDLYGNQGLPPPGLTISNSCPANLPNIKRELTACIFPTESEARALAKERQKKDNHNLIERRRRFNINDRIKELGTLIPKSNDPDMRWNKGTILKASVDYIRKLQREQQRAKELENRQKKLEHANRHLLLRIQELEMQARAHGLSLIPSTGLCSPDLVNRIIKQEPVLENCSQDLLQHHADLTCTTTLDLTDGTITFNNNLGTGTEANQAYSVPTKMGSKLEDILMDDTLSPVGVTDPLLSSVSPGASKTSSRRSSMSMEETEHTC
FBW7 activator – activators of human E3 ligase FBW7 | normalized activity (activation), % at 26.1 µM | AlphaScreen FBW7–phospho-cyclin E peptide binding, activator screen | 650,000 compounds, 0.13% hits | AID 1259310 | Q969H0; in the data active means normalized activity above about 1.9%;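 further: purified mutant Fbw7 with reduced substrate affinity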
Numbers stand for hits; n = inactive.

SMILES	TEAD-YAP inh	GPR151 ag	MITF primary	FBW7 activator
Fc1ccccc1-c1cnc2ccc(NCc3ccco3)nn12	39	n	n	n
CCCCCC(=O)Oc1cccc(N2C(=O)C3C4CCC(C4)C3C2=O)c1 (configuration not stated)	n	n	n	n
CC(=O)c1ccc2c(c1)[C@@H]1C=CC[C@@H]1[C@H](c1ccncc1)N2	n	n	n	n
O=C(Nc1cccc(-c2ccco2)c1)C1CCN(Cc2cccc3c2OCO3)CC1	n	n	n	n
CCCCC(=O)Nc1ccc(F)c([N+](=O)[O-])c1	n	n	n	n
COc1ccc(C2C=C(c3ccc(C)cc3)Nc3ncnn32)c(OC)c1OC (configuration not stated)	47	n	n	n
Cc1ccc2nc3c(cc(C(N)=O)c(=N)n3CCc3ccccc3)c(=O)n2c1	39.5	n	n	n
C/C(CC(C)C)=N\NC(=O)c1cccc(O)c1	40.2	n	n	n
O=C(/C=C\Nc1cccc(Br)c1)c1ccccc1	n	n	n	n
CCOc1cc(CN2CCN(Cc3cccc(Cl)c3)CC2)ccc1OC	n	n	n	n
COc1cc(Nc2nc(NC3CC3)c3ncn(Cc4ccc(C(F)(F)F)cc4)c3n2)cc(OC)c1OC	47	n	n	n
CCOc1cc(S(=O)(=O)NCc2ccncc2)ccc1Cl	52	n	n	n
O=C1N[C@@H](Cc2cnc[nH]2)C(=O)N2CCN(C(=O)NC3CCCCC3)C[C@H]12	n	n	n	n
c1ccc(C(c2nnnn2C2CCCC2)N2CCCCCC2)nc1 (configuration not stated)	n	n	n	n
CCOc1cccc(/C=N/NC(=O)c2ccccc2O)c1O	88.0	n	n	n
Cc1ccccc1-n1c(C)cc(/C=C(\C#N)C(=O)O)c1C	n	n	n	n
Cc1ccc(C(=O)Nc2ccc(NC(=O)C(F)(F)F)cc2)cc1	56	n	n	n
CCOc1ccc(NC(=O)NCCNc2nc3cc4c(cc3cc2C#N)OCO4)cc1	n	n	n	n
COc1ccccc1C(=O)N/N=C(\C)c1ccc(C)o1	n	n	n	n
